The record followed here is PubChem BioAssay.

What is called inhibition is the change of the read-out against control, counted positive when it falls.

A short description of test [1]: inhibitors of TNFa-induced NFkB p65 translocation, primary screen, imaging, HUVEC, MLSMR starter and 10KST1 sets (AID 438;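 active = inhibition above 20% together with a positive visual image hit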;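 also: compound added about 3h40 before a 20 min TNFalpha stimulation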;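 as to inhibition: signal is the nuclear over cytoplasmic p65 intensity ratio per well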). The settings on record: HUVEC TNFa-induced p65 nuclear translocation; cell count: measured here: nuclei count (cytotoxicity indicator), at 2.08 µM; inhibition: at 2 µM, stronger effect = higher value, 0% TNFa-plus-vehicle, 100% no-TNFa wells.
Test [2] is described as follows: inhibitors of mutant huntingtin aggregation, primary screen, imaging, exon1htt(103Q)mCFP cells, high-content imaging (AID 483).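 Also: compound exposure lasted 3 days before fixation.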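 As to nuclei count: percent of the per-plate median nuclei count of sample wells.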 As to conditions: exon1htt(103Q)mCFP cell line, aggregate imaging, at 2 µM; inhibition of aggregation: stronger effect = higher value; nuclei count: measured here: cell count, toxicity.
Test [3] in a line: inhibitors of E-selectin induction by TNFa, primary screen, imaging, HUVEC, immunofluorescence, MLSMR starter and 10KST1 sets (AID 487;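 active = visually confirmed hit in the image check and inhibition above 20%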;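 as to inhibition: signal is fraction of cell area covered by stained E-selectin grains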;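 as to nuclei count: 100% = median nuclei count of all wells on the same plate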). The settings on record: HUVEC TNFalpha-induced E-selectin immunofluorescence imaging, at 2 µM; inhibition: stronger effect = higher value; nuclei count: measured here: cell number, toxicity.
The target of test [4] is Voltage-gated potassium channel subunit beta-2 (Rattus norvegicus) (UniProt P62483). Put plainly: KvBeta enzyme negative modulators, primary screen, biochemical, NADPH fluorescence (AID 622;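 active = fluorescence slope higher than the sample average by over 3 SD, cut at about -0.22 in these data, passing the limit was not always enough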;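 also: slope of raw intensity against log time taken from 70 to 1610 s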). The settings on record: recombinant KvBeta, 4-cyanobenzaldehyde reduction, at 10 µM, stronger effect = higher value.
Sequence of Voltage-gated potassium channel subunit beta-2 (Rattus norvegicus) (P62483 whole entry, looked up): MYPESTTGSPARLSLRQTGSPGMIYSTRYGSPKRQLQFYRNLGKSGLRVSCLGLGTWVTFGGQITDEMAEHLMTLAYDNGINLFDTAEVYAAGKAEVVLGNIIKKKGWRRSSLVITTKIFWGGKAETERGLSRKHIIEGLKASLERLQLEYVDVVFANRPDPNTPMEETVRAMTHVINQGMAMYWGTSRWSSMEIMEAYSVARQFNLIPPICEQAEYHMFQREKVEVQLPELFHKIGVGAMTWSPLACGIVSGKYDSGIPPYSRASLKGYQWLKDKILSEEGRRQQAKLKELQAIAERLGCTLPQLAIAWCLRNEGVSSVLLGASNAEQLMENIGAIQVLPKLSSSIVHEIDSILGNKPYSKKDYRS
The target is the same in test [5]. Description: KvBeta positive modulators, primary screen, biochemical, NADPH fluorescence (AID 623;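 active = NADPH fluorescence slope more negative than the mean of all samples by about 3 SD, 99.7% confidence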;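 also: fluorescence intensity change per second fitted from 20 to 320 s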). The settings on record: Recombinant KvBeta, NADPH fluorescence decrease slope, 10 min; at 10 µM; stronger effect = lower value.
Test [6] has as its target Alpha-2C adrenergic receptor (Homo sapiens) (UniProt P18825). Put plainly: modulators of alpha2C/GIRK thallium flux, primary screen, cell-based, HEK293 alpha2C/GIRK1/2 (AID 624;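 active = fluorescence slope after compound addition differing from the mean of all screened samples at 99.7% confidence, in either direction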;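 also: slope of fluorescence ratio to pre-addition baseline per second over 15 to 24 s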). The settings on record: thallium flux BTC fluorescence, at 10 µM, actives lie on both sides.
Test [7] in a line: inhibitors of Sendai virus-induced IRF3 signaling, primary screen, TLR/RLR signaling modifier project, cell-based, Sendai virus stimulus, luciferase, 10K MLSCN set (AID 602276;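 active = inhibition at or above 50% at 10 µM; inactive = inhibition below 50%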;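 also: firefly luciferase from ISG56 promoter only with Renilla not read in this screen; 0% = Sendai virus plus DMSO and 100% = medium plus DMSO without virus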). The settings on record: HEK293 RL24 IRF3 luciferase reporter, at 10 µM, stronger effect = higher value. Background: Reporter assays use an easily measured gene product as a stand-in for the process of interest.
Test [8] in a line: inhibitors of poly I:C-induced TLR3 signaling, primary screen, cell-based, poly I:C stimulus, luciferase, 10K MLSCN set (AID 602277;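 active = inhibition of the reporter signal at or above 50%; inactive = inhibition below 50%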). The settings on record: HEK293-TLR3 RL24 IRF3 luciferase reporter, at 10 µM, stronger effect = higher value.

The source made the active and inactive calls.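 The calls were made as follows, unless noted: active = visual image review flags a hit and inhibition of aggregation exceeds 20%; inconclusive = visual hit but inhibition at or below 20%; inactive = no hit on visual image review.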

Sequence of Alpha-2C adrenergic receptor (Homo sapiens) (P18825 whole entry, looked up): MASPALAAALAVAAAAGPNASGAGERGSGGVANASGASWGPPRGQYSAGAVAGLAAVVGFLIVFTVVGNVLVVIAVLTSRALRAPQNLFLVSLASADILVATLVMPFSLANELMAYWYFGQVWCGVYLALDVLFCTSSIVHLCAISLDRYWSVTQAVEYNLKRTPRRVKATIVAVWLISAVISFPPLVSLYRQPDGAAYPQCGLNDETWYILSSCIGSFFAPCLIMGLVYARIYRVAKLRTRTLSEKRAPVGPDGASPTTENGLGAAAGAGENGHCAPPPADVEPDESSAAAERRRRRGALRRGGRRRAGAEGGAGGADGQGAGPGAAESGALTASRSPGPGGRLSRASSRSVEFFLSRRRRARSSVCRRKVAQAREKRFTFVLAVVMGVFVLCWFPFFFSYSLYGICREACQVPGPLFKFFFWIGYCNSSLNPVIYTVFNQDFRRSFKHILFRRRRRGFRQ

For `CCn1cc(C(=O)OCc2ccc(F)cc2)c(=O)c2ccc(C)nc21`, the cell count in test [1] turned out to be 360. In addition, the inhibition in test [1] was 0.4% (inactive); in test [3], -16.9% (inactive); in test [7], 11.6% (inactive); in test [8], -3.06% (inactive). Also, in test [2], the inhibition of aggregation is -17.1% (inactive). The nuclei count came out at 102% in test [2] and 98% in test [3]. In addition, in test [4], the fluorescence slope is -0.428 (inactive). In test [5], the NADPH fluorescence slope is -2.4e-05 (inactive). Moreover, the slope in test [6] was 0.00561 (inactive).

`Cc1ccc2c(c1)C(N1CCCC1=O)CC(c1ccco1)N2` (centres undefined): the cell count in test [1] was found to be 343. Moreover, the inhibition was 0% (inactive) in test [1], -7.7% (inactive) in test [3], -30.3% (inactive) in test [7] and 98.9% (active) in test [8]. Also, in test [2], the inhibition of aggregation is 14.5% (inactive). Further, the nuclei count in test [2] is 94.2%; in test [3] it was 106%. In test [4], the fluorescence slope was -0.407 (inactive). Further, in test [5], the NADPH fluorescence slope was 3.1e-05 (inactive). In addition, the slope in test [6] was 0.00529 (inactive).

Regarding `CCOC(=O)c1sc(NC(=O)c2c(C)nn(Cc3ccccc3)c2C)cc1C`, the cell count in test [1] was determined as 395. The inhibition is -7.8% (inactive) in test [1], -20.6% (inactive) in test [3], -9.51% (inactive) in test [7] and -3.87% (inactive) in test [8]. Further, the inhibition of aggregation in test [2] is 42.3% (active). Also, the nuclei count was determined as 60% in test [2] and 106% in test [3]. The fluorescence slope in test [4] was -0.448 (inactive). The NADPH fluorescence slope in test [5] was -0.000126 (inactive). Further, in test [6], the slope was 0.00542 (inactive).

For `O=C(Oc1ccc(Cl)cc1N1C(=O)CCC1=O)c1ccco1`, in test [1], the cell count was found to be 331. The inhibition in test [1] is -4.2% (inactive); in test [3], -182% (inactive); in test [7], 7.34% (inactive); in test [8] it was 31.5% (inactive). In test [2], the inhibition of aggregation was -31.4% (inactive). The nuclei count in test [2] worked out at 114%; in test [3], 134%. The fluorescence slope in test [4] was -0.463 (inactive). For the same compound, the NADPH fluorescence slope in test [5] is -1.4e-05 (inactive). Moreover, the slope in test [6] is 0.00607 (inactive).

Turning to `COCCNC(=O)CN1CCC(NC(=O)Nc2ccc(C(F)(F)F)cc2)CC1`, the cell count in test [1] turned out to be 515. Also, the inhibition in test [1] was 0.8% (inactive); in test [3], -85% (inactive); in test [7], 5.43% (inactive); in test [8], 3.51% (inactive). Moreover, in test [2], the inhibition of aggregation was -24.7% (inactive). The nuclei count in test [2] is 70.9%; in test [3] it was 96.8%. Further, the fluorescence slope in test [4] was -0.296 (inactive). Further, the NADPH fluorescence slope in test [5] was -4.5e-05 (inactive). For the same compound, the slope in test [6] is 0.0053 (inactive).

As for `COc1ccc(S(=O)(=O)Cc2ccc(C(=O)N3CCN(c4ccccc4)CC3)o2)cc1`, in test [1], the cell count amounted to 524. The inhibition in test [1] was -8.3% (inactive); in test [3] it was -89.5% (inactive); in test [7] it was -7.36% (inactive); in test [8] it was 26.1% (inactive). The inhibition of aggregation in test [2] was 5.7% (inactive). Further, the nuclei count is 70.9% in test [2] and 133% in test [3]. In addition, the fluorescence slope in test [4] is -0.44 (inactive). Besides, the NADPH fluorescence slope in test [5] was -4.3e-05 (inactive). The slope in test [6] was 0.00594 (inactive).

Turning to `C=C(C)COc1ccc(-c2nc(N)ncc2-c2ccc(OC)cc2)c(O)c1`, in test [1], the cell count worked out at 278. Moreover, the inhibition is -9.5% (inactive) in test [1], -120% (inactive) in test [3], 5.72% (inactive) in test [7] and 27.1% (inactive) in test [8]. Moreover, in test [2], the inhibition of aggregation is 24.6% (inactive). Besides, the nuclei count in test [2] is 69.5%; in test [3], 111%. Besides, the fluorescence slope in test [4] is -0.433 (inactive). The NADPH fluorescence slope in test [5] is -2.4e-05 (inactive). The slope in test [6] was 0.00614 (inactive).

In the case of `COc1cccc(OCCn2ccnc2)c1`, the cell count in test [1] was 305. Moreover, the inhibition in test [1] was -6.6% (inactive); in test [3], -24.7% (inactive); in test [7], -8.26% (inactive); in test [8], -3.22% (inactive). Moreover, the inhibition of aggregation in test [2] is 9.6% (inactive). Also, the nuclei count in test [2] was found to be 82.1%; in test [3], 120%. For the same compound, the fluorescence slope in test [4] is -0.422 (inactive). Besides, the NADPH fluorescence slope in test [5] was 2e-05 (inactive). For the same compound, the slope in test [6] was 0.00692 (inactive).

With `COc1ccc(-c2c3c(=O)n(C)c(=O)n(C)c3cn2-c2cccc(OC)c2)cc1`, in test [1], the cell count was determined as 430. The inhibition in test [1] is 5.2% (inactive); in test [3], -50.3% (inactive); in test [7] it was -0.838% (inactive); in test [8], 0.686% (inactive). Also, the inhibition of aggregation in test [2] is 5.3% (inactive). For the same compound, the results for the nuclei count in test [2] and in test [3] were 110% and 99.9%, respectively. In test [4], the fluorescence slope is -0.605 (inactive). Besides, the NADPH fluorescence slope in test [5] is 6.5e-06 (inactive). In test [6], the slope is 0.00638 (inactive).

Take `CNC(=O)NCCN1CCCC1=O`: the cell count in test [1] was 505. Further, the inhibition in test [1] is 4.5% (inactive); in test [3], -83.1% (inactive); in test [7], 9.55% (inactive); in test [8], 11.8% (inactive). In addition, the inhibition of aggregation in test [2] is -26.4% (inactive). Also, the nuclei count is 111% in test [2] and 123% in test [3]. For the same compound, in test [4], the fluorescence slope was -0.335 (inactive). Besides, the NADPH fluorescence slope in test [5] was -3.4e-05 (inactive). Further, the slope in test [6] is 0.00479 (inactive).

In the case of `Cc1ccc2nc(-c3ccc(S(=O)(=O)N4CCOCC4)cc3)cn2c1`, the cell count in test [1] amounted to 591. For the same compound, the inhibition was -9.3% (inactive) in test [1], 7.4% (inactive) in test [3], 5.63% (inactive) in test [7] and -13.9% (inactive) in test [8]. For the same compound, the inhibition of aggregation in test [2] is -9.3% (inactive). For the same compound, the values for the nuclei count in test [2] and in test [3] were 96.7% and 89.1%, respectively. Also, the fluorescence slope in test [4] is -0.0874 (active). Besides, in test [5], the NADPH fluorescence slope was 1e-05 (inactive). Moreover, the slope in test [6] was 0.00713 (inactive).

On to `CCOCCn1c(CN2CCN(c3cccc(Cl)c3)CC2)nc2c1c(=O)n(C)c(=O)n2C`, for which the cell count in test [1] amounted to 743. Further, the inhibition was -15.7% (inactive) in test [1], -20% (inactive) in test [3], 1.6% (inactive) in test [7] and 22.6% (inactive) in test [8]. In test [2], the inhibition of aggregation was -5.1% (inactive). For the same compound, the nuclei count in test [2] stood at 104%; in test [3] it was 103%. The fluorescence slope in test [4] was -0.592 (inactive). In addition, the NADPH fluorescence slope in test [5] is -4.2e-05 (inactive). The slope in test [6] is 0.00703 (inactive).

For the compound `O=C(NCc1ccc2c(c1)OCO2)C1CCC(CNc2c(N3CCCCC3)c(=O)c2=O)CC1` (centres undefined), the cell count in test [1] amounted to 579. Further, the inhibition was 6.8% (inactive) in test [1], 11.9% (inactive) in test [3], 7.38% (inactive) in test [7] and 24.7% (inactive) in test [8]. Besides, the inhibition of aggregation in test [2] was 2.3% (inactive). In addition, the values for the nuclei count in test [2] and in test [3] were 109% and 104%, respectively. In addition, the fluorescence slope in test [4] was -0.595 (inactive). Moreover, in test [5], the NADPH fluorescence slope was -4.4e-05 (inactive). In test [6], the slope was 0.00656 (inactive).

In the case of `Fc1cccc(-c2cc3nc4c(c(N5CCN(c6cnccn6)CC5)n3n2)CCCC4)c1`, the cell count in test [1] came out at 468. The inhibition in test [1] was -3.1% (inactive); in test [3], -80.1% (inactive); in test [7], -15.7% (inactive); in test [8], -16.1% (inactive). For the same compound, the inhibition of aggregation in test [2] is -5.2% (inactive). Moreover, the nuclei count worked out at 101% in test [2] and 100% in test [3]. The fluorescence slope in test [4] was -0.622 (inactive). For the same compound, the NADPH fluorescence slope in test [5] is -2.7e-05 (inactive). In test [6], the slope is 0.00757 (inactive).
